Bioassay records deposited in PubChem by several laboratories.
aDG glyco act: activators of alpha-DG glycosylation, primary screen, uHTS, Pro5-aDG cells, AlphaScreen; alpha-DG glycosylation AlphaScreen (IIH6); 0% Pro5, 100% B10-LARGE cell signal; activation, % at 10 µM; 360,000 tested, 0.22% active;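 active = activation of at least 8% versus controls, or a plate z-score of at least 8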;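 note: Pro5 are CHO cells carrying HIG-tagged alpha-DG that lacks glycosylation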
PHOSPHO1 block: PubChem AID 1565. Phosphoethanolamine/phosphocholine phosphatase (Homo sapiens), Q8TCT1. recombinant PHOSPHO1, absorbance phosphatase assay. inhibition, % at 13.3 µM. 290,000 tested, 1.1% active; in the data active = inhibition above about 60%
Target sequence (Q8TCT1 whole entry, looked up): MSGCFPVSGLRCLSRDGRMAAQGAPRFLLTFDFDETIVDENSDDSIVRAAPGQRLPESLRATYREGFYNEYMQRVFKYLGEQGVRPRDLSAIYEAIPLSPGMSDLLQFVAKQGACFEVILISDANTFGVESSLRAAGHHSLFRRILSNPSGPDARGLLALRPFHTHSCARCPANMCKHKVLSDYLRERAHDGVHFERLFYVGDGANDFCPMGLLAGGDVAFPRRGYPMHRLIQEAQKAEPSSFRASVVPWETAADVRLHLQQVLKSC
A3G deaminase: APOBEC3G DNA deaminase inhibitors, primary screen, biochemical, fluorescence, single-stranded DNA substrate, uHTS | recombinant A3G, ssDNA deamination FAM/TAMRA fluorescence | 330,000 tested, 0.28% active | inhibition, % at 20 µM | DNA dC->dU-editing enzyme APOBEC-3G (Homo sapiens), Q9HC16;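 active = inhibition of at least 40% at 20 µM, with no more than 30% in the related APOBEC3A deaminase screen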
rCAG RNA binder: binders of r(CAG) RNA repeats, primary screen, biochemical, fluorescence. AID 651821, 2012. inhibition, % at 3 µM. r(CAG) RNA repeat, TO-PRO-1 dye displacement fluorescence. 370,000 tested, 1.3% active;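 active = inhibition above the plate cutoff, the mean of all test compounds on that plate plus 3 SD, cut at about 35% in these data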;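 note: higher means more dye released from RNA so lower well fluorescence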
APOBEC3A inh: APOBEC3A ssDNA deaminase inhibitors, primary screen, selectivity assay for APOBEC3G inhibitor project, biochemical, FAM/TAMRA oligo cleavage fluorescence; DNA dC->dU-editing enzyme APOBEC-3A (Homo sapiens), P31941; recombinant A3A, FAM/TAMRA ssDNA deamination fluorescence; inhibition, % at 20 µM; 330,000 tested, 0.41% active;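 active = at least 40% inhibition at 20 µM here, with at most 30% in a related deaminase screen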
ALR inh: inhibitors of human ALR sulfhydryl oxidase, primary screen, biochemical, H2O2 detection, HRP-luminol luminescence, single point. purified ALR, DTT oxidation. FAD-linked sulfhydryl oxidase ALR (Homo sapiens), P55789. 290,000 tested, 3.8% active. AID 485317, 2010. inhibition, % (concentration not given with the values);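 active = mean replicate inhibition above about 79%, with every replicate also reaching it, limit read from the data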
Target sequence (P55789 whole entry, looked up): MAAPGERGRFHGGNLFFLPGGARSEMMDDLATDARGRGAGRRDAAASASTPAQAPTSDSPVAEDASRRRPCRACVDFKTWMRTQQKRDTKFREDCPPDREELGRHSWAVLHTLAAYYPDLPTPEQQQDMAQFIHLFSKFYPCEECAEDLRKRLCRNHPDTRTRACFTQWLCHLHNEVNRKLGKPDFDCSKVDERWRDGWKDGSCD
Hits are given with their value; . = inactive; / = not tested or not shown. This is a sample that favours compounds with a hit; in the whole collection about 5.4% have one here.

SMILES	aDG glyco act	PHOSPHO1 block	A3G deaminase	rCAG RNA binder	APOBEC3A inh	ALR inh
COc1ccccc1S(=O)Cc1ccc(C(=O)NC2CCCC2)o1 (centres undefined)	.	.	.	.	.	94
CC1(C)CC2(CC(c3ccccc3F)c3ccc(O)c(O)c3O2)NC(=S)N1 (centres undefined)	.	.	.	.	.	99
CCOC(=O)c1cc(-c2ccc(OC)cc2)n(CCC(=O)NC2CCN(Cc3ccccc3)CC2)c1C	.	.	.	.	.	.
CCCC1(C(=O)O)NC(c2ccccc2O)C2C(=O)N(Cc3ccccc3)C(=O)C21 (centres undefined)	.	.	.	.	.	.
O=C(NCc1ccccc1)[C@@H]1CCCN1C(=O)[C@H]1CCCN1C(=O)c1ccccc1Cl	/	/	/	.	/	/
NS(=O)(=O)c1ccc(Cc2ncc(C(F)(F)F)cc2Cl)s1	.	.	.	.	.	/
COc1ccc(CNc2nc(Cl)c(C#N)s2)cc1	.	.	.	.	.	.
c1ccc(SCCN2CCN(c3ccccc3)CC2)cc1	.	.	.	.	.	98
CCN(CC)CC(=O)N1c2ccccc2Sc2ccccc21	.	.	.	.	.	.
COc1ccccc1Nc1nc(C)cs1	.	.	.	.	.	99
CCOC(=O)c1sc2nc(C3CC3)cc(-c3ccc(OC)cc3)c2c1N	.	74	.	.	.	.
CC(CCC(C)C(C)(C)C)[C@@H]1CC[C@H]2C3C[C@H](OS(O)(=S)=S)[C@H]4C[C@H](OS(O)(=S)=S)[C@@H](OS(O)(=S)=S)C[C@]4(C)[C@H]3CC[C@]12C (some centres undefined) (tested in a mixture with another compound)	.	/	.	/	.	98.1
Cc1ccc(S(=O)(=O)N2CCN(CC(=O)N/N=C\c3ccc(O)c(O)c3)CC2)cc1	.	.	.	.	.	99
Cc1nc2cc(C(=O)O)ccc2n1C1CCCCC1	.	.	.	.	.	.
O=C1S/C(=C\c2ccc(N3CCOCC3)o2)C(=O)N1Cc1c(F)cccc1Cl	.	.	.	.	.	.
CC(C)(C)N(NC(=O)NCCCl)C(=O)c1ccccc1Cl	/	/	/	.	/	/
Cc1cc2nc3s/c(=C/c4ccc(-c5ccccc5C(=O)O)o4)c(=O)n3c2cc1C	.	.	.	.	.	.
Nc1ccc(NC(=O)c2cccs2)cc1	.	.	.	.	.	98.4
COc1cc2c(cc1NC(=O)CSc1ccc(C)cc1)oc1ccccc12	.	.	.	.	.	.
COc1ccccc1NC1CCCCC1NS(=O)(=O)c1ccc(C)cc1 (centres undefined)	.	.	.	.	.	/
O=C(NNc1c2ccccc2nc2ccccc12)C(O)c1ccccc1 (centres undefined)	.	.	.	.	.	99.3
C=CCNC(=O)CN(C(=O)c1csc2ccc(Cl)cc12)c1cccc(Br)c1	/	/	/	.	/	/
CCCCc1c(-c2ccccc2OC)ncn1Cc1cccc(C)c1	/	/	/	.	/	/
COc1ccccc1C(=O)Nc1ccc2c(c1)nc1n2CCN(Cc2ccccc2)C1	.	.	.	.	.	/
C[C@@H]1CCN(C2CC2)S(=O)(=O)c2ccc(N3CC[C@H](O)C3)cc2O1	/	/	/	.	/	/
SMILES	aDG glyco act	PHOSPHO1 block	A3G deaminase	rCAG RNA binder	APOBEC3A inh	ALR inh
CC(=O)Nc1nc2ncccn2c1-c1ccc(F)c(F)c1	/	/	/	.	/	/
COc1ccc(Cn2nnnc2C(CC(C)C)N2CCC(C(N)=O)CC2)cc1 (centres undefined)	.	66	.	.	.	.
Cc1[nH]c2ccccc2c1SCC(=O)NC1CCCCC1	.	.	.	.	.	80
O=C(N/N=C/c1ccc(O)cc1O)/C(=C/c1ccccc1)CCO	.	.	.	.	.	81.0
COc1cccc(NC(=O)Nc2nc3ncccn3c2-c2ccc(F)c(F)c2)c1	/	/	/	.	/	/
COc1cccc(C(N)c2nc(-c3csc4ccccc34)cs2)c1 (centres undefined)	.	/	/	/	/	/
COc1ccccc1N1CCN(C(=O)CCSCc2ccccc2F)CC1	.	.	.	.	.	96
COCC(=O)NCCSc1c(C)[nH]c2ccccc12	.	.	.	.	.	86
C=CCc1ccc(O)c(-c2ccc(O)c(CC=C)c2)c1	.	.	.	.	.	98
CCCCCCc1c(C)nc(-n2[nH]c(C)c(CCO)c2=O)[nH]c1=O	.	.	.	.	.	86
Cc1cccc(C)c1NC(=O)CCCSc1nnc(-c2ccc(Cl)cc2)n1-c1ccccc1	.	.	.	.	.	/
O=C(COc1ccc(Cl)cc1Cl)NNC(=S)Nc1ccc(F)cc1	.	71	.	/	.	.
COc1ccccc1C(=O)NCCN1CCN(c2ccccc2)CC1	.	.	.	.	.	97
Cc1c(Cl)c(C(=O)NNC(=S)Nc2ccccc2)nn1C	.	66	.	.	.	91
COc1ccc(-n2c(SCC(=O)Nc3cccc4ccccc34)nc(O)cc2=O)cc1	.	.	.	.	.	98.7
CC1(Oc2cccc(C#N)c2)CCN(Cc2csc3ccccc23)C1 (centres undefined)	.	/	/	.	/	/
O=C(NCc1cccs1)C1CCCN(S(=O)(=O)c2cccc3ccccc23)C1 (centres undefined)	/	/	/	.	/	/
Cc1ccc2oc(-c3cccc(N)c3)nc2c1	.	.	.	.	.	.
CCOc1ccc(CN2CCNC(=O)C2CC(=O)NCc2csc(C)n2)cc1 (centres undefined)	.	.	.	.	.	.
Cc1ccc(Cn2cc(CN(C)S(=O)(=O)c3ccccc3Br)nn2)cc1	/	/	/	.	/	/
COc1cc2c(cc1NC(=O)CSc1cccc[n+]1[O-])oc1ccccc12	.	.	.	.	.	96
Nc1ccc2oc(-c3cccs3)nc2c1	.	.	.	.	.	98
O=C(CSC1CC(=O)N(CCc2ccccc2)C1=O)Nc1cccc(Cl)c1 (centres undefined)	.	.	.	.	.	99
CC1(C)OC(=O)C2=C(CC(CCc3ccccc3)OC2c2ccc(Cl)c(Cl)c2)O1 (centres undefined)	/	/	/	.	/	/
C[C@H](O)[C@@H]1C(=O)N2CCc3c([nH]c4c(-c5ccccc5)cccc34)[C@@H]2C[C@@H]1N(C)CC1CCCCC1	/	/	/	.	/	/
C[C@H](O)[C@@H]1C(=O)N2CCc3c([nH]c4c(-c5ccc6c(c5)OCO6)cccc34)[C@@H]2C[C@@H]1N(C)C(=O)OCc1ccccc1	/	/	/	.	/	/
CC(C)(C)c1ccc(S(=O)(=O)N2CCCC(C(=O)NCc3ccco3)C2)cc1 (centres undefined)	/	/	/	.	/	/
